Reference: PubChem BioAssay (NCI)
About 83,000 compounds went through this panel and 20% of them were active in at least one assay; those are over-represented in the sample as a whole.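 Compound tested at a single concentration for 48 hours in 96-well plates; a percent growth value below 10 was scored as active.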 Activity calls are given as the source filed them.

Test system: NCI-H522 lung
Test: NCI-60 one-dose screen, 48 h (100 = growth as untreated, 0 = no growth, -100 = all killed)
Conditions: 10 µM unless noted

Structure (SMILES)	growth
CCOC(=O)c1ccc2c(c1)[n+](=O)c(C(C)=O)c(C(F)(F)F)n2[O-]	-83.8% (active)
COc1ccc2c(O)cc3c(c2c1)[C@H](CCl)CN3C(=O)c1cc2cc(NC(=O)CCN3CCOCC3)ccc2[se]1	-82.5% (active)
O=C(/C=C/C12c3ccccc3C(c3ccccc31)C1C(=O)NC(=O)C12)c1cccs1 (stereo not drawn)	28% (inactive)
O=C1c2cccnc2C(=O)c2c1c(C(=O)OCCCN1CCOCC1)c1ccccn21	-75.1% (active)

Test system: A549/ATCC NSCLC
Test: as above
Conditions: 10 µM unless noted

Structure (SMILES)	growth
Cc1ccc(OCCOCCOCCOCCOc2ccc(C)n(O)c2=S)c(=S)n1O	12.5% (inactive)
CCN(CC)CCCC(Nc1c2ccc(Cl)cc2nc2ccc(OC)cc12)c1ccncc1 (stereo not drawn)	74.4% (inactive)
COc1cccc(C2C3=C(COC3=O)N(CCO)c3cc4c(cc32)OCCO4)c1 (stereo not drawn)	24.6% (inactive)
CN(C)CC1C(=O)O[C@H]2[C@H]1CC/C(COC(=O)NCc1ccc(Cn3c(=O)sn(CCCI)c3=O)cc1)=C\CC[C@@]1(C)O[C@@H]21 (stereo partly drawn)	101% (inactive)
CC(C)=CC(=O)C1C(=O)c2ccccc2C1=O	106% (inactive)
Cn1cc(-c2ccc3c(Nc4cccc(NC(=O)Nc5cccc(F)c5)c4)ncnc3c2)cn1	28.7% (inactive)
COc1cc2c(c(OC)c1OC)C(=O)CC(c1cccc(C(=O)Nc3ccc(Br)cc3)c1)O2 (stereo not drawn)	78.8% (inactive)
COc1cc2nc3cc([N+](=O)[O-])ccc3c(NCCCNCCO)c2cc1OC	-26.6% (active)
CCOC(=O)C1=CCC(n2cc(F)c(=O)[nH]c2=O)O1 (stereo not drawn)	102% (inactive)
Cc1nc2sc(C(=O)Nc3ccccc3)c(N)c2cc1C(O)c1ccccc1 (stereo not drawn)	24.4% (inactive)
C=C(CNCCO)[C@@H]1CC[C@]2(CO)CC[C@]3(C)[C@H](CC[C@@H]4[C@@]5(C)CCC(NCCO)C(C)(C)[C@@H]5CC[C@]43C)[C@@H]12 (stereo partly drawn)	61.4% (inactive)
COC(=O)CCc1c(/C=C2\N=C(c3ccc[nH]3)C=C2OC)[nH]c(C)c1C(=O)OCc1ccccc1	11.9% (inactive)
CSc1nc(N)c2c(n1)NC(c1ccccc1)C1CCc3ccccc3C1=N2 (stereo not drawn)	72.2% (inactive)
CC(CN)[C@@H]1CC[C@]2(CO)CC[C@]3(C)[C@H](CC[C@@H]4[C@@]5(C)CCC(NCCO)C(C)(C)[C@@H]5CC[C@]43C)[C@@H]12 (stereo partly drawn)	59.2% (inactive)
O=S(=O)(c1ccc(NCSc2nc3ccccc3s2)cc1)c1ccc(NCSc2nc3ccccc3s2)cc1	91.1% (inactive)
COc1ccc(Cn2cc(C(=O)N=Nc3c(O)[nH]c4ccc(Br)cc34)nn2)cc1	95.1% (inactive)
Oc1ccc(C(c2ccc(O)cc2)c2ccc(Cl)cn2)cc1	52.1% (inactive)
O=C(Nc1cccc(Cn2c(=O)[nH]c3ccc(Oc4ncccn4)cc3c2=O)c1)c1cccc(Cl)c1	55.5% (inactive)
Cc1ccc(C(=O)Nc2ccc(CN3CCN(C)CC3)c(C(F)(F)F)c2)cc1C#Cc1cnc(N)c2ccccc12	-65.7% (active)
C[C@H]1c2ccccc2CN1CCCOc1cc2c(cc1OCC1CC1)C1(CCCC1)C(N)=N2	74.1% (inactive)

Structure (SMILES)	growth
CC1=C2[C@@H](CC1)[C@]1(C)O[C@@](C(C)C)(C[C@H]1OC(=O)CO)[C@H]2OC(=O)CCCc1ccccc1	58.4% (inactive)
Oc1ccc(Cc2ccc(O)c3ncccc23)c2cccnc12	7.38% (active)
C=C(c1ccc(OC)c(/C=C/C(=O)c2cc(OC)c(OC)c(OC)c2)c1)c1cc(OC)c(OC)c(OC)c1	9.3% (active)
COc1ccc(-c2nc(SCCC(C)C)nc(N/N=C(/C)c3ccc(N)cc3)c2C#N)cc1	98.4% (inactive)
CCCCC1=C(Br)C(=O)c2ncccc2C1=O	94.8% (inactive)
COc1ccc(/C(C)=C(\c2ccc(Cl)cc2)c2ccc(OCCCN(C)C)cc2)cc1	47.2% (inactive)
CC(=O)/C(Br)=C/c1ccc(Br)o1	102% (inactive)
CC(C)n1nc(-c2ccc3oc(N)nc3c2)c2c(N)ncnc21	-6.71% (active)
CCCNNC(=O)c1ccc(CNC(=O)/C=C/c2ccccc2)cc1	34.8% [2.5 µM] (inactive)
O=C(Nc1ncc(Cc2ccc(Cl)cc2)s1)C1=NCCCCN1	109% (inactive)
COc1cc2c(c(OC)c1OC)CCC(c1cccc(C(=O)Nc3ccc([N+](=O)[O-])cc3)c1)O2 (stereo not drawn)	55.2% (inactive)
C=CCn1c(SCC(=O)Nc2ccc(C(=O)/C=C/c3ccc(Cl)cc3)cc2)nnc1-c1ccccc1	93.2% (inactive)
c1ccc(Cn2cc3c(c2)-c2nc(Nc4ccccc4)ncc2CC3)cc1	81.9% [100 µM] (inactive)
Clc1nc(N2CCC[N+]3(CC2)CC[N+]2(CCCNCC2)CC3)nc(N2CCC[N+]3(CC2)CC[N+]2(CCCNCC2)CC3)n1 (stereo not drawn)	86.1% (inactive)
C#C[C@]1(O)CC[C@H]2[C@@H]3CC=C4c5sc(-c6ccccc6)nc5CC[C@]4(C)[C@H]3CC[C@@]21C	101% (inactive)
CCOC(=O)c1ccc2c(c1)[n+](=O)c(C(C)=O)c(C(F)(F)F)n2[O-]	19.2% (inactive)
COc1ccc2c(O)cc3c(c2c1)[C@H](CCl)CN3C(=O)c1cc2cc(NC(=O)CCN3CCOCC3)ccc2[se]1	-29.5% (active)
O=C(/C=C/C12c3ccccc3C(c3ccccc31)C1C(=O)NC(=O)C12)c1cccs1 (stereo not drawn)	43.5% (inactive)
O=C1c2cccnc2C(=O)c2c1c(C(=O)OCCCN1CCOCC1)c1ccccn21	-25% (active)
